Screening data as filed in PubChem.
Vif inh = HIV Vif self-association inhibitors, primary screen, imaging, HEK293T, single point. HEK293T cells, Vif self-association by quenched fluorescence, 24 h. hit rate 0.35% among 340,000. inhibition, % at 7.49 µM; in the data active = inhibition above about 50%, passing the limit was not always enough; inconclusive = no clear call, values can overlap the other calls; inactive = below about 31%
MITF TRPM1 HTS = activators of MITF-driven TRPM1 promoter reporter, primary screen, cell-based, SK-MEL-5, luciferase, single point. SK-MEL-5 TRPM1-promoter luciferase, 24 h; % of positive control, neutral wells = 0. activation, % at 12.5 µM. hit rate 0.75% among 300,000;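 active = mean activation of at least 80% with every replicate also reaching 80%; inconclusive = mean reaches 80% but some replicate falls short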;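 note: 0% = neutral control wells and 100% = parthenolide positive control wells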
esBAF inh = Bmi1 luciferase reporter increase in mESCs, primary screen, esBAF inhibitor project, mouse ES cells, Bmi1 luciferase knock-in, single point | AID 602393, 2012 | 24 h; 100% = twice the neutral-well signal | hit rate 2% among 350,000 | reporter increase, % at 12.5 µM; in the data active = activation above about 40%; inconclusive = no clear call, values can overlap the other calls;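 note: 0% = median of the plate's neutral control wells and 100% = double that signal; a rise in the Bmi1 reporter signal indicates esBAF inhibition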
Glyco luc inh = increase of ERlucT glycosylation luciferase signal, primary screen, N-linked glycosylation inhibitor project, D54 ERlucT cells, luminescence, set 2; D54 ERlucT glycosylation luciferase reporter, 24 h; percent of 100 nM tunicamycin response; reporter increase, % at 12.5 µM; hit rate 0.23% among 360,000;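 active = mean luciferase reporter signal, scaled so untreated is 0 and the glycosylation-blocking control 100, at or above a set limit in every replicate; inconclusive = mean reaches the limit but not every replicate does; inactive = mean below the limit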;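 note: luciferase carries N-glycosylation sites so blocking glycosylation raises the light; 0% = median of neutral control wells and 100% = median of 100 nM tunicamycin wells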
Wnt act = Wnt/beta-catenin pathway activators, primary screen, cell-based, plate reader, single point | Wnt/beta-catenin reporter cell assay, activator | activation, % at 9.35 µM | hit rate 1.2% among 300,000 | AID 743398, 2014; in the data active = activation above about 30%, passing the limit was not always enough; inconclusive = no clear call, values can overlap the other calls;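 note: 0% = neutral control wells and 100% = positive control wells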
PvdQ acylase = P. aeruginosa PvdQ acylase inhibitors, primary screen, biochemical, fluorescence, plate reader and imaging, single point | PvdQ acylase [Pseudomonas aeruginosa LESB58] | hit rate 0.063% among 340,000 | inhibition, % at 10 µM | purified PvdQ acylase; in the data active = inhibition above about 30%, passing the limit was not always enough; inconclusive = no clear call, values can overlap the other calls;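 note: 0% = vehicle neutral wells and 100% = reference inhibitor wells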
The depositor's hits bear a star; ? = inconclusive; · = no result given. The list is not random: actives were taken first. Their share in the collection is about 2.9%.

SMILES | Vif inh | MITF TRPM1 HTS | esBAF inh | Glyco luc inh | Wnt act | PvdQ acylase
COCC(=O)Nc1ccc2c(c1)[C@H]1C[C@@H](CC(=O)NCc3cccc(F)c3)O[C@H](CO)[C@H]1O2 | · | · | 3 | · | · | ·
CC(C)C/C=C1\CCc2c([nH]c3ccccc23)C1=O | 0 | 62 | 52* | 1 | 39* | -6
Fc1ccc(CSc2ncnc3c2ncn3C2CCCCO2)cc1 (stereo unspecified) | -3 | 69 | · | -2 | -3 | -2
c1ccc(Nc2ccc3c4c(cccc24)CC3)cc1 | 111* | · | 0 | -5 | -1 | -8
COc1cccc(S(=O)(=O)Nc2ccc3c(c2)OC[C@@H](C)N(Cc2ccccc2F)C[C@@H](C)[C@H](OC)CN(C)C3=O)c1 | · | · | 9 | · | · | ·
C[C@H](CO)N1C[C@H](C)[C@@H](CN(C)C(=O)C2CCC2)Oc2ncc(-c3cccnc3)cc2C1=O | · | · | -2 | · | · | ·
CCC(SC1=Nc2ccccc2C2=NC(CC(C)C)C(=O)N12)C(=O)Nc1ccc2c(c1)OCO2 (stereo unspecified) | 6 | 11 | 51* | 7 | 6 | -6
Cc1ccc(S(=O)(=O)Nc2ccc3c(c2)C(=O)N([C@H](C)CO)C[C@H](C)[C@@H](CN(C)S(=O)(=O)c2ccc(Cl)cc2)OCCCC[C@@H](C)O3)cc1 | · | · | 2 | · | · | ·
CCc1cccc(NC(=O)Nc2ccc3c(c2)OCO3)c1 | 9 | 37 | 25 | 0 | 10 | 5
COc1ccccc1CNC(=O)C[C@H]1CC[C@@H](NC(=O)CC2CC2)[C@@H](CO)O1 | · | · | 5 | · | · | ·
O=C(Nc1cccc([N+](=O)[O-])c1)Nc1cccc([N+](=O)[O-])c1 | -17 | 11 | · | -10 | 3 | -10
Cc1cccc(C(=O)Nc2nc3ccc(S(C)(=O)=O)cc3s2)c1 | -5 | · | 46* | -6 | -1 | -9
CCOC(=O)C1CCCN(C(=O)COC(=O)c2cccs2)C1 (stereo unspecified) | -3 | 23 | 3 | 1 | -5 | 2
CCN(CC)S(=O)(=O)c1ccc2oc(Nc3ccccc3)nc2c1 | -4 | 42 | 71* | 4 | 10 | -17
CC(=O)Nc1cccc(-c2csc(Nc3ccc(C)cn3)n2)c1 | 11 | 119* | · | -13 | · | 5
CCC(=O)c1ccc(OCc2ccc(C#N)cc2)cc1 | -2 | -4 | · | -1 | 8 | -2
Cc1cccc(NC(=O)c2c(O)c3ccccc3[nH]c2=O)c1 | 2 | 106* | 49* | -2 | 41* | 7
Nc1ccc2c(c1)C/C(=C/c1ccco1)C2=O | -8 | 55 | · | 0 | 66* | 0
C=C(C)CSc1nncn1/N=C/c1ccc(OC)cc1 | 6 | 98* | 50* | -2 | · | 9
CC(C)CC#Cc1ccc2c(c1)O[C@H](CN(C)C(=O)c1ccccn1)[C@H](C)CN([C@H](C)CO)S2(=O)=O | · | · | 3 | · | · | ·
COc1cccc(NC(=O)Nc2ccc(C)c(Cl)c2)c1 | -6 | ? | 55* | -4 | 12 | -7
CC1CCN(C(=O)Cn2nnc(-c3cccs3)n2)CC1 | 3 | 38 | 48* | -5 | 5 | -14
C[C@H](CO)N1C[C@H](C)[C@@H](CN(C)C(=O)Nc2ccc3c(c2)OCO3)OCc2ccccc2-c2ccccc2C1=O | · | · | 0 | · | · | ·
Cc1cc(NC(=O)c2ccco2)sc1C | -10 | 104* | 29 | -3 | 62* | -7
Cc1nn(C)cc1NC(=O)C[C@@H]1CC[C@@H]2[C@H](COc3ccc(NC(=O)NC(C)C)cc3C(=O)N2C)O1 | · | · | -6 | · | · | ·
SMILES | Vif inh | MITF TRPM1 HTS | esBAF inh | Glyco luc inh | Wnt act | PvdQ acylase
O=C(NCc1ccc2c(c1)OCO2)c1ccc(S(=O)(=O)C(F)F)cc1 | -1 | 15 | -4 | -3 | -2 | 5
COc1cc2cc(/C=C/C(=O)c3ccco3)c(Cl)nc2cc1OC | 33 | 12 | 1 | 49* | -1 | -10
C[C@@H]1CN([C@@H](C)CO)C(=O)c2cc(NS(=O)(=O)c3cn(C)cn3)ccc2O[C@H]1CN(C)Cc1ccc(C(=O)Nc2ccccc2N)cc1 | · | · | 1 | · | · | ·
Cc1nc([N+](=O)[O-])cn1CC(O)c1ccc(Cl)cc1 (stereo unspecified) | -4 | · | · | -2 | 37* | -9
O=C(Nc1cccnc1)c1ccc(-c2ccccc2)cc1 | -3 | 65 | 93* | 1 | -4 | -16
Cc1cc(/C=C(\C#N)C(=O)NC2CCCCCC2)c(C)[nH]1 | -1 | 51 | · | 4 | · | 2
C[C@@H]1CCCCO[C@@H](CN(C)S(=O)(=O)c2cccs2)[C@@H](C)CN([C@H](C)CO)C(=O)c2cc(NC(=O)CCCN(C)C)ccc2O1 | · | · | -1 | · | · | ·
COc1ccc(-c2c3c(nc4sc(C(=O)Nc5ccccc5)c(N)c24)CCC3)cc1 | 6 | 14 | 53* | -4 | 36* | 12
COc1cccc2sc(N(C)c3ccccc3)nc12 | -4 | 57 | 14 | -12 | 65* | -3
CCOc1ccc(NC(=O)NC2CCCCCCC2)cc1 | -10 | 77 | 59* | -2 | 0 | -8
CC(=O)Nc1ccc2c(c1)C(=O)N(C)[C@@H]1CC[C@H](CC(=O)NCc3ccc(Cl)cc3)O[C@H]1CO2 | · | · | -2 | · | · | ·
C[C@H](CO)N1C[C@H](C)[C@H](CN(C)C(=O)Nc2cccc3ccccc23)Oc2ncc(C#Cc3ccc(C(F)(F)F)cc3)cc2C1=O | · | · | 3 | · | · | ·
CCOC(=O)c1ccc(NC(=O)c2ccccc2)cc1 | -11 | 114* | 36 | -3 | 19 | -1
CC(=O)N1CC[C@@H]2[C@H]1c1cc(-c3ccc(C#N)cc3)ccc1N(C)[C@H]2CO | · | · | -8 | · | · | ·
O=C(NCCC1=CCCCC1)c1ccc2c(=O)n3c(nc2c1)CCCCC3 | -11 | 53 | 43* | -2 | -2 | -7
CCNc1oc(-c2cccc3ccccc23)nc1C#N | -70 | 43 | 60* | -1 | · | -2
Cc1ccc(S(=O)(=O)/N=C2/C=C(C3C(=O)CC(C)(C)CC3=O)C(=O)c3ccccc32)cc1 | 1 | · | ? | 5 | 63* | 7
O=C(/C=C\c1ccc(-c2ccccc2)o1)c1ccccc1 | -1 | 33 | · | 11 | 37* | 16
Cc1ccc(-c2cn3cccnc3n2)cc1 | -3 | 84* | 36 | -1 | ? | -12
CCCC(=O)Nc1ccc2c(c1)C(=O)N(C)[C@@H]1CC[C@@H](CC(=O)NCCN3CCCCC3)O[C@H]1CO2 | · | · | -2 | · | · | ·
CC(=O)N1CCC(=NNC(=O)c2cc3ccccc3cc2O)CC1 | 51* | 3 | 34 | -1 | 1 | -20
